KB-V1 cytotox – qHTS assay for MDR1-selective chemotherapeutics: Primary screen using the drug-selected MDR subline cells KB-V1; KB-V1 MDR cells viability, CellTiter-Glo, 72 h; Potency, µM (top dose mostly 46.1 µM), hits mostly cytotoxic; actives 3.4% (n = 400,000); AID 1347076, 2019; note: nearly all actives have a fitted effect of over 60% in size
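KB-V1 MDR subline cells in DMEM (phenol-red free, 10% FBS) exposed to compounds in qHTS concentration series for 72 h at 37 degrees C. Viability read by CellTiter-Glo luminescence; concentration-effect curves fitted after normalization and correction.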
MCF10A rerep – A quantitative high throughput screen for small molecules that induce DNA re-replication in MCF 10a normal breast cells | MCF 10A DNA re-replication, Hoechst nuclear intensity, 48 h | Potency, µM (titrated, usually from 46.1 µM), most hits filed as activators | actives 2.9% (n = 350,000); note: nearly all actives have a fitted effect of over 50% in size
HT1080 IDH1KD tx – qHTS for induction of synthetic lethality in tumor cells producing 2HG: qHTS for the HT-1080-IDH1KD cell line | HT-1080 IDH1 knockdown viability, ATP luminescence, 48 h | AID 686971, 2013 | actives 2% (n = 360,000) | Potency, µM (doses to about 46.1 µM), most hits filed as cytotoxic
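CellTiter-Glo luminescence after 48 h compound exposure at 37 degrees C of IDH1-knockdown HT-1080 cells in 5% FBS RPMI. %Activity scaled between DMSO wells and cell-free media wells, with curves fitted and assigned curve classes.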
HT1080-NT tox – qHTS for induction of synthetic lethality in tumor cells producing 2HG: qHTS for the HT-1080-NT fibrosarcoma cell line; Potency, µM (top dose mostly 46.1 µM), actives largely listed as cytotoxic; HT-1080-NT fibrosarcoma viability, CellTiter-Glo ATP luminescence, 48 h; AID 686970, 2013; actives 1.6% (n = 360,000);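 note: NT is the 2HG producing partner of a matched IDH1 knockdown line; nearly all actives have a fitted effect of over 55% in size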
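Viability of the 2HG-overproducing fibrosarcoma line after 48 hours of compound exposure at 37 degrees C was determined by luminescence with CellTiter-Glo, and concentration-effect curves were then fitted and categorized.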
KB-3-1 cytotox – qHTS assay for MDR1-selective chemotherapeutics: Primary screen using the parental adenocarcinoma cell KB-3-1; KB-3-1 viability, CellTiter-Glo ATP luminescence, 72 h; Potency, µM (top dose mostly 46.1 µM), most hits filed as cytotoxic; actives 1.4% (n = 400,000); note: nearly all actives have a fitted effect of over 60% in size
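Viability of parental KB-3-1 cells, measured by CellTiter-Glo luminescence, followed a 72 h incubation at 37 °C with pinned compounds in phenol-red-free DMEM containing 10% FBS.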
SW480 rereplic – A quantitative high throughput screen for small molecules that induce DNA re-replication in SW480 colon adenocarcinoma cells | SW480 DNA re-replication, Hoechst DNA content imaging, 48 h | Potency, µM (series often up to 46.1 µM), most hits filed as activators | actives 1.8% (n = 340,000); note: nearly all actives have a fitted effect of over 55% in size
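Hoechst fluorescence of nuclei (405 nm excitation, 500-530 nm emission) measured by plate-scanning imager after 48 hr compound exposure at 37 C; re-replication scored as increased number of nuclei with elevated intensity.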
Numbers stand for hits; – = inactive; ? = inconclusive; · = no result shown; [ ] = another dose, or the depositor's remark. Sampled rows, rich in hits. Any-hit rate of the full collection: about 8%. Calls come from the whole dose curve; as a rule, active = well fitted curve in the direction sought with a large enough effect; inconclusive = small, poorly fitted or top-dose-only effect, or another doubt; inactive = no such curve, though single readings can be large; an effect the other way counts as inactive or inconclusive.

SMILES	KB-V1 cytotox	MCF10A rerep	HT1080 IDH1KD tx	HT1080-NT tox	KB-3-1 cytotox	SW480 rereplic
CN(C)Cc1ccccc1Sc1cccc2ccccc12	?	13µM	–	?	–	?
COC(=O)[C@@]1(Cc2ccc(OC)cc2)[C@H]2c3cc(C(=O)N(C)C)n(Cc4ccc(OC(F)(F)F)cc4)c3C[C@H]2CN1C(=O)c1ccccc1	?	?	–	–	?	18µM
CCSC1=C(C#N)C2(CCCCC2)C(C#N)=C(N)N1	?	–	–[9.24 µM]	–	?	–
CS(=O)(=O)c1cc([N+](=O)[O-])c(Sc2nc3ccccc3[nH]2)c([N+](=O)[O-])c1	–	?	10µM	11.2µM	–	–
CC1CCN(S(=O)(=O)c2ccc(NC(=O)Cn3nnc(-c4ccccc4)n3)cc2)CC1	15µM	?	?	?	?	–
CC(C)CCNC(=O)C(c1ccco1)N(Cc1cccs1)C(=O)Cn1nnc2ccccc21 (centres undefined)	5.2µM	–	–	–	–	–
Cc1ccc(Nc2nc(N)c(C#N)c(CC#N)c2C#N)cc1	–	21µM	?	?	–	?
OCC1OC(n2cnc3c(=S)nc[nH]c32)C(O)C1O (centres undefined)	?	?	·	·	0.58µM	–
O=C(CSc1cn(CCNC(=O)c2c(F)cccc2F)c2ccccc12)Nc1ccc(F)cc1	–	·	·	·	–	·
CC12CCC(c3c(C(=O)Nc4nccs4)nn(-c4ccccc4)c31)C2(C)C (centres undefined)	–	–	14µM	?	–	–
CC(=O)c1ccc(NC(=O)CN2C(=O)c3cccnc3Sc3ccccc32)cc1	–	·	·	·	–	·
CCOc1ccc(NC(=O)c2oc3ccccc3c2NC(=O)C(C)(C)C)cc1	–	·	·	·	–	·
COc1ccccc1N1CCN(S(=O)(=O)c2c(C)sc3ncn(CC(=O)N(C)c4ccc(Cl)cc4)c(=O)c23)CC1	–	·	·	·	–	·
Cc1csc(NC(=O)CSc2nnc3c4ccccc4nc(C(C)(C)C)n23)n1	?	–	6.31µM	5.01µM	?	–
c1ccc(-n2ncc3c(NCc4ccc5c(c4)OCO5)ncnc32)cc1	21µM	?	?	?	–	–
CCn1ccc2cc(S(=O)(=O)N3CCC(C(=O)NCc4ccc(F)cc4)CC3)ccc21	–	·	·	·	–	·
CCOc1ccc(C2Nc3cccc4cccc(c34)N2)cc1OC	–	–	–	–	–	–[9.22 µM]
Nc1ccc2c(c1)C(=O)C(=O)c1ccccc1-2	4.61µM	?	?	4.61µM	2.91µM	3.66µM
Cc1cc(C)cc(NC(=O)c2cc3c(=O)n4ccccc4nc3s2)c1	–	?	–	–	–	9.2µM
O=C(Nc1ccccc1N1CCCC1)c1ccc(Cl)c(S(=O)(=O)N2CCOCC2)c1	15µM	?	–	–	–	–
O=C(Nc1ccc(Cl)c(Cl)c1)C1=Cc2ccccc2OC1	–	20.6µM	?	?	–	–
Cc1ccc(NC(=O)CN2C(=O)CSc3ccc(S(=O)(=O)N(C)C)cc32)cc1C	–	·	·	·	–	·
CCOc1ccc(CCNC(c2nnc(-c3ccccc3)o2)c2ccccc2Cl)cc1OCC (centres undefined)	–	·	·	·	?	·
CCN1CCN(Cc2ccc(OC)c(OCc3ccccc3)c2)CC1	–	–	–	–	–	–
COc1ccc(C2(O)C(=O)Nc3ccc(C)cc32)cc1 (centres undefined)	?	–	–	–	–	–
Cc1ccc(OCc2cc(C(=O)NC3CCCCC3)no2)cn1	?	–	15µM	?	?	–
O=C(CSc1nc2c(c(=O)[nH]1)CCC2)Nc1ccccc1F	–	·	·	·	–	·
CCOC(=O)c1cccc(NC(=O)Cn2ncc3c(=O)oc4ccccc4c32)c1	–	·	·	·	–	·
O=S(=O)(NCc1ccncc1)c1ccc(S(=O)(=O)NCC2CCCO2)cc1 (centres undefined)	–	6.5µM	–	–	23µM	–

Bioassay records as filed in PubChem BioAssay.
